High-throughput results: PubChem, The Scripps Research Institute Molecular Screening Center
CHO-K1 Ca antag – counter-screen for M1 antagonists: effect in parental CHO-K1 cells. ATP-induced calcium, Fluo-8 fluorescence. hit rate 0.6% among 360,000. inhibition, % at 3 µM. AID 602250;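 active = inhibition above a per-plate cutoff, the plate's mean sample inhibition plus 3 SD, cut at about 24% in these data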;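 also: 0% = DMSO plus EC80 ATP and 100% = DMSO alone without ATP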
M1 PAM – positive allosteric modulators of human M1 muscarinic receptor; P11229; CHO-K1 hM1, Fluo-8 calcium fluorescence, ACh EC20; 0% = ACh EC20, 100% = maximal ACh; activation, % at 3 µM; hit rate 0.088% among 360,000; AID 588819; in the data active = activation above about 19%, passing the limit was not always enough
Target sequence (P11229 whole entry, looked up): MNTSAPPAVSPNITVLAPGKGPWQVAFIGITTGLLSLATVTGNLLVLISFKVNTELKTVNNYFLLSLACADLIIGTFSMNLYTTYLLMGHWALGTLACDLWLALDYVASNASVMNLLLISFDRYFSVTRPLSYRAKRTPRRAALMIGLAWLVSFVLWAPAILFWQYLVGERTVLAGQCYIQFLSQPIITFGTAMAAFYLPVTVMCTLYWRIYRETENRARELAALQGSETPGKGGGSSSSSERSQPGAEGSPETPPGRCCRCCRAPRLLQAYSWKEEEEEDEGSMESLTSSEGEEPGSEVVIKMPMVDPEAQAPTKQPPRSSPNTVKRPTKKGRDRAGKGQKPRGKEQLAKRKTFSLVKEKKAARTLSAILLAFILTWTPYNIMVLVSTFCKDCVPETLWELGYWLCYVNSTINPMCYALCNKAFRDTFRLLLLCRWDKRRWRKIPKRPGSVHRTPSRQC
CHRM1 agonist – human M1 muscarinic receptor agonism. P11229. CHO-K1 hM1, Fluo-8 calcium fluorescence, agonist mode; 0% DMSO, 100% acetylcholine EC100. activation, % at 3 µM. hit rate 0.33% among 360,000. AID 588814;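 active = activation above the run's mean compound activation plus 3 SD, cut at about 16% in these data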;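 also: peak over basal fluorescence ratio within a 140 s kinetic read after compound addition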
M1 ag parental – counter-screen for M1 agonists: effect in parental CHO-K1 cells; Fluo-8 calcium fluorescence; scaled to maximal ATP response, vehicle zero; activation, % at 3 µM; hit rate 0.48% among 360,000; AID 602248; in the data active = activation above about 15%;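 also: untransfected CHO-K1 host cells lacking M1 receptor as counterscreen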
M1 antag – blocks human M1 muscarinic receptor | P11229 | inhibition, % at 3 µM | AID 588852 | CHO-K1 hM1, Fluo-8 calcium fluorescence, ACh EC80 antagonist | hit rate 1.3% among 360,000;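 active = percent inhibition above its own plate's cutoff, namely the mean of that plate's compound wells plus 3 SD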;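 also: peak over basal fluorescence ratio during 140 s after agonist addition; 0% = ACh EC80 plus DMSO and 100% = DMSO alone without agonist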
M1 PAM parental – counter-screen for M1 PAMs: effect in parental CHO-K1 cells; activation, % at 3 µM; hit rate 0.02% among 360,000; ATP EC20, Fluo-8 calcium fluorescence; 0% at ATP EC20, 100% at ATP max;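 active = activation above the run cutoff, the mean activation of all test compounds plus 3 SD, cut at about 40% in these data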;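 also: peak over basal fluorescence ratio in a 140 s read after ATP addition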
The depositor's hits bear a star. Hits are enriched below; roughly 2.4% of the tested compounds scored in any of these assays.

SMILES | CHO-K1 Ca antag | M1 PAM | CHRM1 agonist | M1 ag parental | M1 antag | M1 PAM parental
CCOC(=O)C(C)Sc1nc(-c2cccs2)ccc1C#N (stereo unspecified) | 3.4 | -2.9 | -8.4 | 2.2 | 5.8 | 3.5
O=C(Nc1ncccn1)c1cccc(F)c1 | -5.1 | -1.1 | -1.5 | 1.0 | 6.5 | 19.8
Cc1ccc(N2CCN(C(=O)c3ccccc3F)CC2)c(C)c1 | 8.9 | 3.3 | -6.0 | 0.2 | -7.0 | -0.7
CC(C)(C)OC(=O)NCCCCCNC(=O)c1nc[nH]c1C(=O)NCC(=O)OCc1ccccc1 | -2.5 | -20.2 | 1.0 | 13.2 | 38.8* | -2.5
CCSC1=NCCN1C(=O)c1c(-c2ccccc2Cl)noc1C | 0.4 | 3.1 | -3.0 | 0.3 | 4.6 | 11.7
Cc1ccc(NC(=O)COC(=O)Cc2ccccc2)cc1S(=O)(=O)N1CCOCC1 | -10.6 | 6.2 | -2.3 | 2.9 | -5.2 | 17.8
COc1ccc(-c2nnc3ccc(SCC(=O)Nc4nccs4)nn23)cc1OC | 3.0 | -0.7 | -8.7 | 7.3 | 6.2 | 15.0
O=C(Nc1cccc(/C=C/c2ccccn2)c1)c1ccc(-n2cncn2)c([N+](=O)[O-])c1 | 6.8 | -8.4 | 1.1 | 10.5 | 20.4* | -15.0
N#Cc1nc(-c2ccccc2Cl)oc1NCC1CCCO1 (stereo unspecified) | 24.8* | 15.2 | 2.9 | -0.1 | -4.9 | -10.7
CC(=O)c1cccc(NC(=O)COC(=O)c2ccccc2C)c1 | -13.3 | 8.1 | -0.1 | 5.9 | -5.6 | 12.4
COc1cccc(NC(=O)Nc2nnc(CC(=O)Nc3ccccc3)s2)c1 | -11.2 | 1.6 | -1.6 | 1.3 | -5.5 | 16.1
Cc1nc2ccccc2c2oc(C(=O)Nc3ccc(C(C)C)cc3)cc12 | 25.2* | 0.8 | -4.4 | 0.1 | 9.5 | -11.8
Cn1c(=O)c2c(nc(CN3CCN(CCO)CC3)n2Cc2ccccc2Cl)n(C)c1=O | -2.8 | 0.4 | -6.6 | 0.0 | 3.8 | -3.3
O=[N+]([O-])c1ccc(Oc2ccc(S(=O)(=O)Nc3ccccc3)cc2)cc1 | 29.3* | -17.4 | 19.4* | 18.9* | 41.6* | -5.6
Cc1ccccc1C[n+]1cccc2ccccc21 | -4.6 | -6.7 | -13.5 | 0.3 | 8.2 | 0.1
CCN(CCO)C(=O)C(c1ccccc1)c1ccccc1 | -5.4 | 10.3 | -2.6 | -0.1 | -1.6 | 12.8
Cc1cccc(Oc2ccc(NS(=O)(=O)c3ccc(C)c(C(=O)O)c3)cc2)c1 | -0.4 | 8.2 | -2.1 | 2.2 | -3.0 | 0.0
COc1ccc(N2CCN(Cc3nc4c(c(=O)n(C)c(=O)n4C)n3CCc3ccccc3)CC2)cc1 | 26.8* | 9.7 | 5.1 | -0.2 | -14.7 | -4.7
CN(C)CC(O)COc1cc2ccccc2cc1C(=O)N1CCCCC1 (stereo unspecified) | 0.5 | -5.9 | 10.5 | 4.9 | 33.3* | 16.8
CC(C)CCN1C(=O)c2cccc3c(N)ccc(c23)C1=O | 67.0* | -22.8 | 151.3* | 152.2* | 70.4* | -19.7
O=C(Nc1ccc(SC(F)F)cc1)c1ccc2nccnc2c1 | -1.2 | -23.8 | -2.9 | 16.7* | 24.3 | -10.9
COc1c(Cl)cnn(-c2ccccc2)c1=O | 1.8 | 2.7 | -0.3 | 0.3 | 4.0 | 11.9
COC(=O)C1=C(C)NC(C)=C(C(=O)OC)C1c1ccccc1OCc1c(C)no[n+]1[O-] | -13.3 | 22.1* | -3.7 | 0.4 | -12.8 | 32.2
CCOC(=O)C1=C[C@@H](C2CCCC2)N(S(=O)(=O)c2ccc([N+](=O)[O-])cc2)[C@H]1c1ccccc1 | 31.2* | -19.2 | -3.6 | 0.5 | 44.2* | -6.7
CN(C)CCOC(=O)C1(c2ccccc2)CCOCC1 | -5.5 | -24.2 | -5.8 | 0.4 | 23.4* | 9.9
COCCn1c(CN2CCN(c3ccc(OC)cc3)CC2)nc2c1c(=O)n(C)c(=O)n2C | -6.4 | 4.9 | -6.4 | 0.1 | -3.9 | 4.1
COc1ccc(C2=NOC(Cn3c(Cc4ccc(Cl)cc4)nc4c3c(=O)n(C)c(=O)n4C)C2)cc1 (stereo unspecified) | 3.9 | -9.0 | 0.2 | 0.4 | 30.9* | -7.0
COc1cccc(NC(=O)C2CCN(S(=O)(=O)c3ccc(N4CCCC4=O)cc3)CC2)c1 | -8.3 | -12.0 | 2.6 | 12.6 | 4.9 | -0.5
